From the supplement of paper PMC10849652
Targets with a hit are over-represented here; the source holds about 8,800 in all. About 0.5% of all pairs of compound and target were hits. A number with no mark means an inactive call.

Key:
Assay in all cases: log2 fold change, soluble protein after heating vs DMSO (PISA); higher = thermal stabilisation; K562 lysate, 10 uM; active = over 0.2 and 3.5 SD of the protein, either way, in both replicates (recomputed)
alvocidib = compound: CN1CC[C@H](c2c(O)cc(O)c3c(=O)cc(-c4ccccc4Cl)oc23)[C@H](O)C1 [alvocidib]
Outline: (§1)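 Following dounce homogenisation of K562 pellets in PBS pH 7.4 with 1 mM MgCl2, crude extract at 1 mg/mL protein was incubated for 30 min with 10 μM compound. Aliquots were then heated for 3 min over 48°C-58°C and pooled, NP-40 was added to 0.5% at 4°C, and soluble protein was recovered as the supernatant at 21,000xg for 90 min. Channel-sum-equalised TMTpro 16plex LC-MS/MS quantified this protein. Each value, from duplicates, is a log-two fold change in thermal stability relative to solvent controls.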

Tubastatin A = compound: CN1CCc2c(c3ccccc3n2Cc2ccc(C(=O)NO)cc2)C1 [Tubastatin A]
Outline: as §1

[1] = compound: CNC(=O)C1=CC=CC=C1NC2=NC(=NC=C2Cl)NC3=C(C=C(C=C3)N4CCOCC4)OC
Outline: as §1

defactinib = compound: CNC(=O)c1ccc(Nc2ncc(C(F)(F)F)c(NCc3nccnc3N(C)S(C)(=O)=O)n2)cc1 [defactinib]
Outline: as §1

[2] = compound: CNc1nc(-c2ccc3c(N)n[nH]c3c2)cc(N2C[C@@H](C(=O)NC3CCCCC3)CC[C@H]2C)n1
Outline: as §1

encorafenib = compound: COC(=O)N[C@@H](C)CNc1nccc(-c2cn(C(C)C)nc2-c2cc(Cl)cc(NS(C)(=O)=O)c2F)n1 [encorafenib]
Outline: as §1

[3] = compound: COC(=O)[C@H](CCSC)NC(=O)C1=C(C=C(C=C1)NC[C@H](CS)N)C2=CC=CC=C2
Outline: as §1

[4] = compound: COc1cc2nc(-c3cc(F)ccc3O)nc(N[C@@H]3CNC[C@H]3C(C)(C)O)c2cc1OC
Outline: as §1

lapatinib = compound: CS(=O)(=O)CCNCc1ccc(-c2ccc3ncnc(Nc4ccc(OCc5cccc(F)c5)c(Cl)c4)c3c2)o1 [lapatinib]
Outline: as §1

pictilisib = compound: CS(=O)(=O)N1CCN(Cc2cc3nc(-c4cccc5[nH]ncc45)nc(N4CCOCC4)c3s2)CC1 [pictilisib]
Outline: as §1

[5] = compound: C[C@H](C1=CC=C(C=C1)C(=O)NC2=C3C=CNC3=NC=C2)N
Outline: as §1

duvelisib = compound: C[C@H](Nc1ncnc2nc[nH]c12)c1cc2cccc(Cl)c2c(=O)n1-c1ccccc1 [duvelisib]
Outline: as §1

gandotinib = compound: Cc1cc(Nc2cc(CN3CCOCC3)c3nc(C)c(Cc4ccc(Cl)cc4F)n3n2)n[nH]1 [gandotinib]
Outline: as §1

tozasertib = compound: Cc1cc(Nc2cc(N3CCN(C)CC3)nc(Sc3ccc(NC(=O)C4CC4)cc3)n2)n[nH]1 [tozasertib]
Outline: as §1

bafetinib = compound: Cc1ccc(NC(=O)c2ccc(CN3CC[C@H](N(C)C)C3)c(C(F)(F)F)c2)cc1Nc1nccc(-c2cncnc2)n1 [bafetinib]
Outline: as §1

[6] = compound: Cc1cccc(CC(=O)N2CCc3c2ccc(-c2cn(C)c4ncnc(N)c24)c3F)n1
Outline: as §1

alisertib = compound: COc1cc(Nc2ncc3c(n2)-c2ccc(Cl)cc2C(c2c(F)cccc2OC)=NC3)ccc1C(=O)O [alisertib]
Outline: as §1

gefitinib = compound: COc1cc2ncnc(Nc3ccc(F)c(Cl)c3)c2cc1OCCCN1CCOCC1 [gefitinib]
Outline: as §1

crizotinib = compound: C[C@@H](Oc1cc(-c2cnn(C3CCNCC3)c2)cnc1N)c1c(Cl)ccc(F)c1Cl [crizotinib]
Outline: as §1

doramapimod = compound: Cc1ccc(-n2nc(C(C)(C)C)cc2NC(=O)Nc2ccc(OCCN3CCOCC3)c3ccccc23)cc1 [doramapimod]
Outline: as §1

Chain of UniProt P19525 (P19525 whole entry, looked up): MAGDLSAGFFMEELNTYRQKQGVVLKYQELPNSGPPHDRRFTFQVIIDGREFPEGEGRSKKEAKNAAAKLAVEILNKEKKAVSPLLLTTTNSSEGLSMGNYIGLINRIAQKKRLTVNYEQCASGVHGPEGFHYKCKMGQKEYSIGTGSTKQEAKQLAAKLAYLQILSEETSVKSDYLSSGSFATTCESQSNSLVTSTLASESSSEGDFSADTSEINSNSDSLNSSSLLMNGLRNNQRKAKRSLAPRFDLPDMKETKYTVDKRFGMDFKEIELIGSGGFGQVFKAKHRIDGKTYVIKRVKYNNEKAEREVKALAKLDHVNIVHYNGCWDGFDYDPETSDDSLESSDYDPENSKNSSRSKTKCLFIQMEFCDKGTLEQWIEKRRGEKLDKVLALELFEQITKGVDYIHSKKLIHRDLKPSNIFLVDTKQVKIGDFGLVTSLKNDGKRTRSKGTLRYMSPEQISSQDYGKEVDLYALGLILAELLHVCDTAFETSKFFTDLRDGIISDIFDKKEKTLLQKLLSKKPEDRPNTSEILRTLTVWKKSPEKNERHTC
Chain of UniProt O94905 (O94905 whole entry, looked up): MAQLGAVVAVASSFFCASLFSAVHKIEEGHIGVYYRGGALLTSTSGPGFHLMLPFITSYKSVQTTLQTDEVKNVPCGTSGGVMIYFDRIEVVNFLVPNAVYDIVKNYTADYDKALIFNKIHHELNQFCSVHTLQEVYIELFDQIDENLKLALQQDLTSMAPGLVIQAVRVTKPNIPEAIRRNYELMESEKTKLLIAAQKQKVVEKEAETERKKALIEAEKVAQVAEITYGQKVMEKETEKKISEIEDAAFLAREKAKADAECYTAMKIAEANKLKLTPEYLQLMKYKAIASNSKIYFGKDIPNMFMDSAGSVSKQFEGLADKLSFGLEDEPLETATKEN
Chain of UniProt P35916 (P35916 whole entry, looked up): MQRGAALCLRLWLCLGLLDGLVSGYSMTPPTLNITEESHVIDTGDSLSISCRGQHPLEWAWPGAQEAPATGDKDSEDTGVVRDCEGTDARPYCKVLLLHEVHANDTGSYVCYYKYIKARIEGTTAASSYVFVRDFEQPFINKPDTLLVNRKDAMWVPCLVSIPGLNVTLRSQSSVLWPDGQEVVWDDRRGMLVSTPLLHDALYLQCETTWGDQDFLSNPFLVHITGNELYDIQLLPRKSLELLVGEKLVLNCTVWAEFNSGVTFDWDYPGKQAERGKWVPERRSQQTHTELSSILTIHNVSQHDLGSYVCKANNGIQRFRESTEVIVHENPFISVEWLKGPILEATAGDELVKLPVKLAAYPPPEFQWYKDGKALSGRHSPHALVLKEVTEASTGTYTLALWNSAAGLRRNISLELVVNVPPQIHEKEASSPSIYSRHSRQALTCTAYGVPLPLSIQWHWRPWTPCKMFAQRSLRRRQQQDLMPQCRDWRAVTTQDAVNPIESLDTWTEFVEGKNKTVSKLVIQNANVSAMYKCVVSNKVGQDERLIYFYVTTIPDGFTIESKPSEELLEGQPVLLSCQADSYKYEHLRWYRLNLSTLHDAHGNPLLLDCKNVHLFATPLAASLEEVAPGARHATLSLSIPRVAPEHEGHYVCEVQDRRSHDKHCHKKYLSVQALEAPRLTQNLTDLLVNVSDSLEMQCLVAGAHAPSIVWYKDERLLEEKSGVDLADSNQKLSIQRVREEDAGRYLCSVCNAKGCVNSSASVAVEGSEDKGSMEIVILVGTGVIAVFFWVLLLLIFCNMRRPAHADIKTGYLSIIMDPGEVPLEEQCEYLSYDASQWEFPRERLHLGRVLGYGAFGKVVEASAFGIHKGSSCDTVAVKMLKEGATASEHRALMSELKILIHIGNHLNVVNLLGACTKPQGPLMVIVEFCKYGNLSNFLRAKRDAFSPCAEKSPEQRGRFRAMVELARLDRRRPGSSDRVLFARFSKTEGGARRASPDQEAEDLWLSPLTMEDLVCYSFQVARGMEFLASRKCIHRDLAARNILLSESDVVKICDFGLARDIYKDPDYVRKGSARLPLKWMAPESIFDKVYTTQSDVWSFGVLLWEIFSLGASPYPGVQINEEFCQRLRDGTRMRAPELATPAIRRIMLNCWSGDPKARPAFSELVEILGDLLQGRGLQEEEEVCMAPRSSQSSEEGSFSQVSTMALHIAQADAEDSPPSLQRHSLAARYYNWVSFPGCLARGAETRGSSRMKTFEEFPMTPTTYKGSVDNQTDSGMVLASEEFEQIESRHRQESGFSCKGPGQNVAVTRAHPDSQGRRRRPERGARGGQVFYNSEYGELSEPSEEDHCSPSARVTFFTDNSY
Chain of UniProt Q96G46 (Q96G46 whole entry, looked up): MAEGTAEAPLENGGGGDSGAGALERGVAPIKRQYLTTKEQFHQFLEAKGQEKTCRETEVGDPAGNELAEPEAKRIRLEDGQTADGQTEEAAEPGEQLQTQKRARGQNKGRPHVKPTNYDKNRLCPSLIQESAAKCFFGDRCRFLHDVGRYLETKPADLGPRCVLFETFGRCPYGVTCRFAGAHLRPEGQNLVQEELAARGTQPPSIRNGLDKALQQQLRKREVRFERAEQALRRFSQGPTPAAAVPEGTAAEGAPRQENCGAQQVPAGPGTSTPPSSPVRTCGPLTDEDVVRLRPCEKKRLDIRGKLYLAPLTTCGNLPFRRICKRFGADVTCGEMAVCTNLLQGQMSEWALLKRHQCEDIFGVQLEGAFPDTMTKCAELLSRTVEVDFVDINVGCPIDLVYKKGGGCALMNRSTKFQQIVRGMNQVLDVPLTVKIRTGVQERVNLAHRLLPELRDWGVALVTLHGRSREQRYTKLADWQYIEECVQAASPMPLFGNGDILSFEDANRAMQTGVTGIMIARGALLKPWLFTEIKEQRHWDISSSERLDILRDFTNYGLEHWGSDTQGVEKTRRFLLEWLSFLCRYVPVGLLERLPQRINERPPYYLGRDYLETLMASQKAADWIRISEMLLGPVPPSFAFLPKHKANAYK
Chain of UniProt Q8N5C7 (Q8N5C7 whole entry, looked up): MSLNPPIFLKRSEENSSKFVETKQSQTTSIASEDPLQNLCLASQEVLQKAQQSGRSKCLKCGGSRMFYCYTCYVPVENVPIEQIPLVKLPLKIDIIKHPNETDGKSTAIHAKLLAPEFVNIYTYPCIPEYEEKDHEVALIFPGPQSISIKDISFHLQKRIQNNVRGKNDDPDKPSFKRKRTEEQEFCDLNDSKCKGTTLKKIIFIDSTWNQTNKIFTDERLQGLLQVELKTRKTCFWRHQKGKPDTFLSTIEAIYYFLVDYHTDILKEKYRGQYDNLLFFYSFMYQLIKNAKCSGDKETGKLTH
Chain of UniProt Q5HYJ3 (Q5HYJ3 whole entry, looked up): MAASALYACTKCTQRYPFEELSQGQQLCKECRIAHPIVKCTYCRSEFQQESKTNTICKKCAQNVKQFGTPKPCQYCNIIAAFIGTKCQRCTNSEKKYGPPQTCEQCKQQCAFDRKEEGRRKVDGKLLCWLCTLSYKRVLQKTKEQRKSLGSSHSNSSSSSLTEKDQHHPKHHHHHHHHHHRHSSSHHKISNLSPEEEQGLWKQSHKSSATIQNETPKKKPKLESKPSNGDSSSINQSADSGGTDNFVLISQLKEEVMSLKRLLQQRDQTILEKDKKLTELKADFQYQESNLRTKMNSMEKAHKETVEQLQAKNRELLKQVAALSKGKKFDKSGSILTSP
Chain of UniProt P34913 (P34913 whole entry, looked up): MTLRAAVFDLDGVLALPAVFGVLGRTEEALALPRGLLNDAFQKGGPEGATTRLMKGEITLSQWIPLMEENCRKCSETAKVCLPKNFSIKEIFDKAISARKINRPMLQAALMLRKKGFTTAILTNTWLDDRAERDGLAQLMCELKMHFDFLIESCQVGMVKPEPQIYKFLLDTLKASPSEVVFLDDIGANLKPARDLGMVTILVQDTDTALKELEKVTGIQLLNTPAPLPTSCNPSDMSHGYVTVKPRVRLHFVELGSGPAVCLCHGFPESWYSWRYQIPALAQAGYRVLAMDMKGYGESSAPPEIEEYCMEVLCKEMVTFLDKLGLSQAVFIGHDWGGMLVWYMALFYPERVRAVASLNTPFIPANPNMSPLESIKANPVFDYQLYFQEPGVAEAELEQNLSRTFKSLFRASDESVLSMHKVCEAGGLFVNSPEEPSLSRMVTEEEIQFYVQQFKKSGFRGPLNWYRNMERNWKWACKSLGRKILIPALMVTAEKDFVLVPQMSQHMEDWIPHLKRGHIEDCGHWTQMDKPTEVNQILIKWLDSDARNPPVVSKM
Chain of UniProt Q8WWZ3 (Q8WWZ3 whole entry, looked up): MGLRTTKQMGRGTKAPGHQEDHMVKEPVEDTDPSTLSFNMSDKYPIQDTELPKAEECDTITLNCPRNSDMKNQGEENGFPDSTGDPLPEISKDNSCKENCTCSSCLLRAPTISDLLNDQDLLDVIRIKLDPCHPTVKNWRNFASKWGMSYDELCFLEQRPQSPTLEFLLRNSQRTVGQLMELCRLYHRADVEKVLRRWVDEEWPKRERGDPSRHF
Chain of UniProt P51114 (P51114 whole entry, looked up): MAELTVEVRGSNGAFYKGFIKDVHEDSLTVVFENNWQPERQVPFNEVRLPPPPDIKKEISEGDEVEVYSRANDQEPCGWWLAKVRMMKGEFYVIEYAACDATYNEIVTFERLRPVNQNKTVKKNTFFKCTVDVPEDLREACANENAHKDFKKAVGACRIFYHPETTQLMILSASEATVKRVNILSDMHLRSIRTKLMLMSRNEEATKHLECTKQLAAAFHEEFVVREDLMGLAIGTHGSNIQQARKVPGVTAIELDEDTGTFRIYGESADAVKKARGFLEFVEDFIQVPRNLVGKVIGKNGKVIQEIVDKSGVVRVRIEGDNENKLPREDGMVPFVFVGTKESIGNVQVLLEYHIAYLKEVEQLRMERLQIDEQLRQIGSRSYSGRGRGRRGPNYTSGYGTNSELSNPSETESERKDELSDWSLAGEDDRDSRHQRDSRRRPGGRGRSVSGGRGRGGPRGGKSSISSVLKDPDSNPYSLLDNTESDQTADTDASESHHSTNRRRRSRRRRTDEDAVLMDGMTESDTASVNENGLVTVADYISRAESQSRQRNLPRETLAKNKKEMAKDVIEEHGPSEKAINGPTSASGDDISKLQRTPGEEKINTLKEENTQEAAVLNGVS

Target | log2 fold change (alvocidib) | log2 fold change (Tubastatin A) | log2 fold change [1] | log2 fold change (defactinib) | log2 fold change [2] | log2 fold change (encorafenib) | log2 fold change [3] | log2 fold change [4] | log2 fold change (lapatinib) | log2 fold change (pictilisib) | log2 fold change [5] | log2 fold change (duvelisib) | log2 fold change (gandotinib) | log2 fold change (tozasertib) | log2 fold change (bafetinib) | log2 fold change [6] | log2 fold change (alisertib) | log2 fold change (gefitinib) | log2 fold change (crizotinib) | log2 fold change (doramapimod)
FLT4 (UniProt P35916) | -0.086 | -0.001 | -0.428 (active) | 0.004 | -0.081 | -0.129 | 0.053 | 0.031 | -0.007 | 0.057 | -0.173 | 0.026 | 0.019 | -0.056 | -0.035 | -0.041 | – | – | – | –
FAM76B (UniProt Q5HYJ3) | -0.019 | 0.012 | 0.068 | 0.076 | -0.002 | 0.013 | -0.146 | 0.016 | -0.049 | – | -0.19 | -0.02 | 0.023 | -0.021 | – | 0.269 (active) | -0.02 | -0.018 | 0.028 | -0.016
EDARADD (UniProt Q8WWZ3) | -0.015 | -0.003 | 0.019 | 0.009 | -0.068 | 0.013 | -0.072 | 0.027 | -0.037 | -0.122 | -0.049 | 0.015 | 0.074 | 0.082 | 0 | -0.027 | -0.075 | 0.043 | 0.027 | 0.086
FXR1 (UniProt P51114) | -0.028 | -0.176 | 0.02 | -0.043 | -0.039 | 0.057 | 0.035 | 0.012 | -0.026 | -0.052 | -0.106 | 0.023 | -0.02 | 0.008 | -0.03 | 0.05 | -0.012 | -0.022 | -0.006 | 0.065
EPHX2 (UniProt P34913) | -0.018 | 0.183 | -0.023 | -0.002 | 0.123 | -0.02 | -0.058 | -0.007 | -0.031 | -0.019 | 0.008 | -0.031 | 0.057 | 0.116 | 0.131 | 0.012 | -0.045 | -0.002 | 0.061 | -0.079
ERLIN2 (UniProt O94905) | 0.164 | 0.016 | 0.005 | 0.002 | 0 | 0.045 | -0.164 | -0.06 | -0.015 | -0.091 | 0.304 (active) | 0.003 | -0.077 | 0.02 | -0.015 | -0.114 | 0 | 0.005 | -0.004 | 0.043
DTWD1 (UniProt Q8N5C7) | 0.041 | -0.028 | 0.011 | -0.032 | 0.01 | -0.044 | -0.046 | 0.005 | -0.049 | -0.049 | 0.015 | 0.06 | -0.07 | -0.075 | 0.002 | 0.092 | 0 | -0.006 | 0 | 0.035
DUS3L (UniProt Q96G46) | 0.076 | -0.065 | -0.012 | -0.023 | 0.001 | 0.091 | -0.024 | 0.036 | -0.009 | -0.02 | 0.202 | -0.022 | -0.081 | 0.009 | 0.093 | -0.097 | -0.02 | -0.005 | -0.027 | -0.018
EIF2AK2 (UniProt P19525) | 0.004 | -0.099 | 0.091 | 0.049 | 0.083 | 0.087 | 0.153 | 0.029 | -0.003 | 0.03 | -0.061 | -0.036 | -0.022 | -0.009 | -0.036 | 0.022 | 0.003 | -0.055 | 0.12 | 0.011
